# Laboratory results as given in ChEMBL document CHEMBL4513216, “Probing the Open Global Health Chemical Diversity Library for Multistage-Active Starting Points for Next-Generation Antimalarials” (ACS Infect Dis, 2020).
# The whole screen tested about 65,000 compounds, of which about 2,100 (3.2%) showed an effect of 50% or more. The median lay at about -52%. This is one part of a sample in which strong results are shown more often than they occur.
# Tested on: Plasmodium falciparum
# Experiment: Screen against P. falciparum Asexual Blood Stage (ABS), at 5uM
# Type: functional, Dd2
# Settings: tested at 5 uM
row,Structure (SMILES),INHIBITION [%]
1,c1cc(CN2C[C@@H]3OCCN(CC4CCCO4)[C@@H]3C2)ccn1 (stereo partly specified),-111
2,O=C(CCc1ccccc1)N1C[C@H]2CCN[C@H]2C1,-6.16
3,O=C1CO[C@@H]2CN(C3CCOCC3)C[C@H]2N1Cc1ccncc1,-24.5
4,CCN(CC)C[C@H]1CN2CC[C@H]1C[C@@H]2CNC(=O)Nc1ccsc1,8.11
5,c1cncc(CN2CCN3C[C@H](Oc4cncnc4)C[C@H]3C2)c1,-155
6,Cc1cccc(CN2CCN3C(=O)NC[C@H]3C2)n1,-4.56
7,Cc1cnn(CC2CCN(CC(O)c3ccccc3Cl)CC2)c1 (stereo unspecified),78
8,Cc1ccc(N2C[C@@H]3CN(Cc4ccsc4)CCO[C@@H]3C2)nn1,-56.6
9,O=C(Cc1ccsc1)N1C[C@@H]2OCCN(CC3CCCO3)[C@@H]2C1 (stereo partly specified),-85.3
10,COc1ccc(CN2C[C@H]3C[C@H](CN(C)C)O[C@H]3C2)cc1,79.6
11,Cc1ccc(CNC(C)c2cc(F)ccc2N2CCN(C)CC2)o1 (stereo unspecified),83.7
12,Cc1nc(CC(=O)N2CCN(C(C)c3ccccc3F)CC2)cs1 (stereo unspecified),-60.5
13,Cc1ccc(Sc2ccc(CN3CCC4(CCCNC4=O)C3)o2)cc1 (stereo unspecified),73.1
14,Cn1cc(CN2C[C@H](Oc3ncccc3F)[C@H]3OCCC[C@H]32)cn1,-37
15,CC(C)CN1CCCC2(CCN(c3ccccn3)C2)C1 (stereo unspecified),71.2
16,O=C(Cc1cccs1)N1CC[C@H]2[C@H]1CCN2Cc1cccnc1,19.8
17,Cc1cc(CN2C[C@@H]3COC[C@]3(CN(C)C)C2)no1,-59
18,Cc1ccc(C(CCNCCCN(C)C)C2CCOC(C)(C)C2)cc1 (stereo unspecified),83.6
19,COc1ccc(NC(=O)CCN2CC=C(c3cnn(C)c3)CC2)c(C)c1,-33.1
20,CC(C)N1CCCC(Cc2nccnc2Cl)C1 (stereo unspecified),-59.8
21,O=C(N[C@H]1CN[C@H]2CCCO[C@H]21)c1cccnc1,-13.5
22,CCCS(=O)(=O)N1CCc2c(COCC)cncc2C1,-24.8

row,Structure (SMILES),INHIBITION [%]
1,CCCN1CCN(C(=O)c2cccc(C)n2)[C@H]2CS(=O)(=O)C[C@H]21,-129
2,COc1ccccc1OCC(=O)N1CCN(Cc2noc(C)n2)CC1,-68.9
3,CCCc1cc(N2CCC(NCCc3ccc(O)cc3)CC2)nc(C)n1,82.1
4,Clc1ccc(COCC2CCN(Cc3ccccn3)CC2)cc1,90.7
5,COCCNc1c(C#N)c2c(c3nncn13)CN(C)CC2,-128
6,COCCN1CCOCC12CCN(C(=O)c1cccnc1)CC2,-95.8
7,Fc1cccc(Nc2nc(N3CCCC3)nc3c2CNCC3)c1,84.3
8,O=C1NCC[C@]12CN(Cc1cccnc1)C[C@H]2c1ccccc1,-11.5
9,Cc1cccc(Nc2ccc(C3CCCCN3)cn2)n1 (stereo unspecified),81.4
10,CC(C)=CCN1C[C@@H]2CC[C@H]1CN(C(=O)CSc1ccncc1)C2,-26.7
11,COCCN1C[C@H]2CCC[C@@H](CNc3ncccn3)[C@H]2C1,23.6
12,CCN1CCN(c2ccc(F)cc2C(C)NCc2ccnn2C)CC1 (stereo unspecified),76.3
13,Cn1cc(CN2CCN(CC3(c4ccccc4)CC3)CC2)cn1,78.9
14,O=C(Cc1cccnc1)N1CCC2(CC1)CCN(C1CCOC1)C2 (stereo unspecified),-58.9
15,CCCOc1cc(Cl)c(CN2CCNC(C(=O)NC3CC3)C2)cc1OC (stereo unspecified),75.4
16,CCC(CN1CCOCC1)n1cncc1-c1ccc2c(c1)CCN2CC (stereo unspecified),94.5
17,CCS(=O)(=O)N1CCOC2(CCCN(Cc3ccccn3)C2)C1 (stereo unspecified),-69.2
18,Cn1cc(CN2CC[C@]3(C[C@H](OCc4ccccn4)CO3)C2)cn1,-37.1
19,Cc1noc(C)c1CN1C[C@@H]2COC[C@H](C(=O)N3CCCO3)[C@@H]2C1,-23.5
20,CCC(=O)NCC(=O)NCC1(c2c(F)cccc2F)CCCC1,73.7
21,COc1ccc(CC(=O)N2CCN(Cc3ccco3)C[C@@H]2C)cc1OC,-135
22,CCc1noc(C(C)N2CCN(C)CC2)n1 (stereo unspecified),-21

row,Structure (SMILES),INHIBITION [%]
1,Cc1nc(NCC2CC2)nc2c1COCC21CCNC1 (stereo unspecified),-88.5
2,COCCNC(=O)C1(c2ccc(C)c(OC)c2)CCCC1,6.63
3,Cc1nc(N2C[C@H]3CNC[C@H]3C2)c2sccc2n1,-54.7
4,Cc1csc(C2CCCCN2C(=O)c2cc(C(C)C)[nH]n2)n1 (stereo unspecified),76.4
5,Cc1ccc(CN2CCN(C)c3ncccc3C2)o1,-75.5
6,Cc1noc(C)c1CN1CCO[C@H]2[C@H](Oc3ccccn3)CC[C@@H]21,-42.5
7,CCOc1cccc(CN2CCCC(Nc3ccc(F)cc3)C2)c1O (stereo unspecified),86.3
8,CCN(CC)c1nc(Nc2cccc(C(C)O)c2)nc2ccccc12 (stereo unspecified),84.5
9,O=C(c1ccc[nH]1)N1CCCC2(CCCN2Cc2cccnc2)C1 (stereo unspecified),-53.7
10,CO[C@H]1CCN(C(=O)Cc2ccsc2)[C@@H]2CN(CC3CC3)C[C@H]12,19.6
11,c1cncc(COC[C@H]2CC[C@H]3[C@H](CCN3Cc3nccs3)O2)c1,-35.5
12,Cc1noc(CN2CC=C(c3cnn(C4CCS(=O)(=O)C4)c3)CC2)n1 (stereo unspecified),-15.1
13,Cc1nn(C2CCCC2)c2c1C(c1ccc3c(c1)OCO3)SCC(=O)N2 (stereo unspecified),6.36
14,Fc1cccnc1N1CCC2(CNCCC2(F)F)C1 (stereo unspecified),47.8
15,CNC(=O)[C@H]1C[C@H]2OCC[C@H]2N(CC2CC2)C1,-40
16,c1cnc(N2CCOCC3(CCCN(Cc4cccs4)C3)C2)nc1 (stereo unspecified),-15.6
17,CC(NC1CCCC1)c1ccccc1-n1cccn1 (stereo unspecified),81
18,COCCN1CCCC12CCN(Cc1cccnc1OC)CC2,-66.3
19,Cc1nn(C)cc1C1=NS(=O)(=O)N(C)C(C(=O)Nc2ccc(Br)cc2)=C1,90
20,CN1CCC2(CC1)C(=O)N(C)c1ccc(F)cc12,-95.4
21,CC(C)(C)n1cc(C(=O)NCCCn2ccnc2)c2cccnc21,-3.93
22,COCCn1cc(C(=O)NCCS(N)(=O)=O)c2ccccc21,-110

row,Structure (SMILES),INHIBITION [%]
1,CC1CN(Cc2ccccc2)CCCN1CCNS(C)(=O)=O (stereo unspecified),71.7
2,NC(=O)N1CC2(CCNCC2)c2cc(Cl)ccc21,-61
3,CC(NCCN1CCC(N(C)C)CC1)c1ccc(Cl)s1 (stereo unspecified),75.4
4,CSc1ccccc1C(=O)C1CCCN(Cc2cc(C(C)C)[nH]n2)C1 (stereo unspecified),-93.2
5,Cc1cccc(NC(=O)N2CCC(CO)(Nc3ccccc3)CC2)c1,-38.235
6,CCc1cc(CN(Cc2cccnc2)C2CN3CCC2CC3)on1 (stereo unspecified),3.06
7,c1cncc(CN2CCC3(COCCN(C4CCOCC4)C3)C2)c1 (stereo unspecified),-42
8,COc1ncc(-c2cc(NC3CCCC3)nc3[nH]ccc23)c(OC)n1,74
9,CC(C)Nc1ccc2nc(C3CCNCC3)nn2c1,-54.1
10,Cc1cc(CN2C[C@@H]3COC[C@@H](C(=O)N4CCCCO4)[C@@H]3C2)no1,-31.1
11,CCCn1cc(C(=O)NC(C(=O)O)c2ccccc2C(F)(F)F)c(C)n1 (stereo unspecified),-51.5
12,Cc1ncc(CN2CCN(C(=O)N(C)C)[C@@H]3CS(=O)(=O)C[C@@H]32)cn1,-106
13,CN(C)C(=O)N1CCCC2(CCN(Cc3ccncc3)C2)C1 (stereo unspecified),-29.6
14,COc1cc(CNCC(O)c2ccccc2F)cc2c1OCO2 (stereo unspecified),78
15,O=C(CCN1CCCC(CO)(CC2CC2)C1)NCc1cccc(Cl)c1 (stereo unspecified),80
16,COCC(=O)NC(C)Cc1cccc(OC)c1 (stereo unspecified),-118
17,CCC(CNC(=O)CNC(C)=O)Oc1cccc(F)c1 (stereo unspecified),85
18,Fc1ccc(F)c(CN2CCC(c3cc4ncccc4cn3)CC2)c1,76
19,c1ccc(CN2CC[C@H]3[C@H]2CCN3c2ncccn2)nc1,-84.3
20,Cc1n[nH]c2c1C(c1ccc3c(c1)OCCO3)SCC(=O)N2 (stereo unspecified),8.75
21,CN1CCn2c(-c3ccccc3)cnc2C12CCN(CC1CC1)CC2,80.9
22,O=C1CSC(c2ccc(O)cc2)c2sccc2N1 (stereo unspecified),-74.5

row,Structure (SMILES),INHIBITION [%]
1,CC(C)(C)c1cc(=O)[nH]c(C2(N)CCCC2)n1,-59.9
2,Cc1[nH]c(C2(N)CCCCC2)nc(=O)c1C,-60
3,COc1ccc(CC(C)Nc2cccc(F)c2)cc1 (stereo unspecified),-65.5
4,O=C(CCc1ccsc1)N1CCC(C(=O)O)(c2ccccc2)CC1,-103
5,Cc1cc(N2CCOC(c3ccccn3)C2)nc(N)n1 (stereo unspecified),75.1
6,CN1CC2(CCNCC2)CC1C(=O)NCCCNc1cccnc1 (stereo unspecified),-62
7,CCN1CC(=O)NCC12CCN(C(=O)c1ccno1)C2 (stereo unspecified),-7.44
8,O=C(N1CCCC1)N1C[C@@H]2CC[C@H]1CN(Cc1ccncc1)C2,-121
9,Clc1cncc(N2CCN(Cc3ccon3)CC2)n1,-51.3
10,Cc1cc(CN2CC[C@H]3C[C@H](C(=O)N(C)C)O[C@@H]3C2)no1,-20.9
11,Cc1cnc(N2CCOC3(CCCN(CC(=O)N(C)C)C3)C2)nc1 (stereo unspecified),-6.47
12,CN(CCc1ccccc1)Cc1c(C2CC2)[nH]c2ncccc12,-22.1
13,Fc1ccc(C2(CNC3=NCCN3)CCCC2)cc1,83.5
14,CNC(=O)C1CCC2(CCNCC2)C1 (stereo unspecified),-92
15,O=C(O)[C@@H]1CN(CC2CCC2)C[C@H]1c1ccc(F)cc1,-73.4
16,CCc1ncc(CN(CCc2ccccc2)Cc2cccs2)cn1,-80.9
17,COc1cccc(Cn2cc(C3=CCN(CCO)CC3)cn2)c1,54.2
18,Cc1cccc(CN2C(=O)C[C@@H]3[C@@H]2CCN3Cc2ccsc2)n1,-13
